Test results as given in ChEMBL document CHEMBL1961873, “Compounds: GSK PKIS; Assays: Nanosyn kinase panel” (2012).

Each compound was assayed against Insulin receptor (Homo sapiens) (UniProt P06213). Details: at 0.1 µM.
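Also: reported values are averages of replicate inhibition measurements against the insulin receptor.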

Chain of Insulin receptor (Homo sapiens) (P06213 28-758 limits assumed): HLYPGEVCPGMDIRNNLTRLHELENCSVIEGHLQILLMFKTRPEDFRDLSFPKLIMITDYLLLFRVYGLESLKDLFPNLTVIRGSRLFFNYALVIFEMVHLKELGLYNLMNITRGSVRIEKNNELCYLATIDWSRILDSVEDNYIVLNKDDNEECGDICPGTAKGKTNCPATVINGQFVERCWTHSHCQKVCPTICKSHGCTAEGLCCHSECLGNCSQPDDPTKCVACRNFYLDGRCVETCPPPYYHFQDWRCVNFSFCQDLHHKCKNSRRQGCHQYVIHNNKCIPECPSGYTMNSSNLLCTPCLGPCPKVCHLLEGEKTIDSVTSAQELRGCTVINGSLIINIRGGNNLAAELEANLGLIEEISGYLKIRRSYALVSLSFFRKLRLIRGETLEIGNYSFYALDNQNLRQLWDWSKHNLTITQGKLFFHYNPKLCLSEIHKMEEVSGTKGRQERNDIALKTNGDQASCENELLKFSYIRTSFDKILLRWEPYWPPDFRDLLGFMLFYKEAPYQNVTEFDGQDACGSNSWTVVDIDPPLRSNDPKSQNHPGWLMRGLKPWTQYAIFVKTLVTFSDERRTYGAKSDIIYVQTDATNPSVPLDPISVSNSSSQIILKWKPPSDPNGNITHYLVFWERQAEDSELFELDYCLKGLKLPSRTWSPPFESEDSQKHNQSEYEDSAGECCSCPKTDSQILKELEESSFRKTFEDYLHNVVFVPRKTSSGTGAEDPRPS
Chain of Insulin receptor (Homo sapiens) (P06213 763-1382 limits assumed): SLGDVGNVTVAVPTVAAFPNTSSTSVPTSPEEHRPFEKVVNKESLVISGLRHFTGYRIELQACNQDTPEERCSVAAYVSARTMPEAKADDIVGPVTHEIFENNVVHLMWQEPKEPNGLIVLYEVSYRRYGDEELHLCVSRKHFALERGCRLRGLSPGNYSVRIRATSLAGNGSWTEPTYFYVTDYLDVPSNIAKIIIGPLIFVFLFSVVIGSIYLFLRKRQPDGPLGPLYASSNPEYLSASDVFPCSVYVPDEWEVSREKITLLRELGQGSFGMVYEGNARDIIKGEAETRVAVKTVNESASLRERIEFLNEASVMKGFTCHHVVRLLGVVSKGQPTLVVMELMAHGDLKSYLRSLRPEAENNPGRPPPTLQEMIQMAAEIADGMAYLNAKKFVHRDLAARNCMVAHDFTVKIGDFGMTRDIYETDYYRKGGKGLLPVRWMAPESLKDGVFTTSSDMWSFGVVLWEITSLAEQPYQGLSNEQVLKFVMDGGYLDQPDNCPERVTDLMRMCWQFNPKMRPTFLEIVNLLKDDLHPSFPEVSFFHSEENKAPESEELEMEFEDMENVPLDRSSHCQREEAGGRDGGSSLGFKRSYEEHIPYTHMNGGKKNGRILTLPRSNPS

SMILES | inhibition
N#Cc1c(NC(=O)c2cccc3ccccc23)sc2c1CCCC2 | 5.97%
CCn1c(-c2nonc2N)nc2cncc(C(=O)N3CCNCC3)c21 | 10.5%
NS(=O)(=O)c1cccc(-c2ccc3c(NC(=O)C4CC4)n[nH]c3c2)c1 | 3.15%
CC1=C(C(=O)Nc2ccc3[nH]ncc3c2)C(c2ccc3ccccc3c2)CC(=O)N1 (stereo not drawn) | 4.67%
Cc1nnc(-c2ccc(C)c(-c3ccc(C(=O)Nc4cccc(C#N)c4)cc3)c2)o1 | 4.34%
Cc1nn(C)c2cc(N(C)c3ccnc(Nc4cccc(S(N)(=O)=O)c4)n3)ccc12 | 8.17%
CS(=O)(=O)CCN(CC#N)Cc1ccc(-c2ccc3ncnc(Nc4ccc(OCc5cccc(F)c5)c(Cl)c4)c3c2)o1 | 4.4%
NC(=O)c1cccc(Nc2nccc(Nc3cccc4[nH]ncc34)n2)c1 | -2.6%
COc1cc2ncn(-c3cc(OCc4ccccc4Cl)c(C(N)=O)s3)c2cc1OC | 4.5%
Cc1cccc(-c2n[nH]cc2-c2ccc3ncccc3n2)n1 | -0.03%
CCn1c(-c2nonc2N)nc2ccncc21 | 3.48%
COc1cc2ncn(-c3cc(OCc4ccccc4C(F)(F)F)c(C(N)=O)s3)c2cc1OC | -1.5%
NCc1ccc(-c2nc(-c3ccc(Cl)c(O)c3)c(-c3ccncc3)[nH]2)cc1 | 0.74%
CCN1CCC(CC(=O)Nc2n[nH]c3nc(-c4cccs4)c(Br)cc23)CC1 | -0.61%
COc1ccc(-c2nn3ncccc3c2-c2ccnc(Nc3ccc(Cl)c(C(F)(F)F)c3)n2)cc1 | 3.14%
COc1ccc(COc2ccc(Cc3cnc(N)nc3N)cc2OC)cc1 | 0.54%
[O-][S+]1CCN(Cc2ccc(-c3ccc4ncnc(Nc5ccc(OCc6ccccc6)c(F)c5)c4c3)o2)CC1 | 4.18%

SMILES | inhibition
CC(C)=Cc1cccc2c1/C(=N/Nc1ccc(S(N)(=O)=O)cc1)C(=O)N2 | 1.28%
Nc1ncnc2occ(-c3ccc(NC(=O)Nc4cc(C(F)(F)F)cc(C(F)(F)F)c4)cc3)c12 | -4.81%
COc1cc(C)c(NC(=O)CN(C)C)cc1Nc1nc(Nc2cccc(F)c2C(N)=O)c2cc[nH]c2n1 | 99.9%
COC(=O)Nc1nc2cc(Oc3ccc(NC(=O)Nc4cccc(C(=O)O)c4)cc3)ccc2[nH]1 | 2.72%
CS(=O)(=O)Nc1ccc(N/C=C2\C(=O)Nc3ccccc32)cc1 | -0.48%
CC(=O)Nc1cccc(C#Cc2cncnc2Nc2ccc(OCc3cccc(F)c3)c(Cl)c2)n1 | -4.01%
CN(C)c1cc2c(Nc3ccc4nc(Cc5ccccc5)[nH]c4c3)ncnc2cn1 | 7.56%
COc1ccc(-c2ccncc2)cc1C(N)=O | 9.09%
O=C(Nc1n[nH]c2nc(-c3ccco3)c(Br)cc12)C1CC1 | 3.98%
CS(=O)(=O)CCNCc1ccc(-c2ccc3ncnc(Nc4ccc(OCc5cccc(F)c5)c(C(F)(F)F)c4)c3c2)o1 | 5.7%
CCn1c(-c2nonc2N)nc2c(C#CC(C)(C)O)nc(CN3CCCC3)cc21 | 0.13%
CCn1c(-c2nonc2N)nc2c(N3CCCC3)nccc21 | 1.98%
CCc1cccc(NC(=O)Nc2ccc(Oc3ccc4nc(NC(=O)OC)[nH]c4c3)cc2)c1 | -2.61%
O=C1Nc2ccc(C(=O)c3ccco3)cc2C1=Cc1cc(Cl)c(O)c(Cl)c1 | 5.71%
CS(=O)(=O)CCNCc1nc(-c2ccc3ncnc(Nc4ccc(F)c(Cl)c4)c3c2)cs1 | -0.96%
Fc1cccc(COc2ccc(Nc3ncnc4cc(-c5ccc[nH]5)sc34)cc2Cl)c1 | 5.37%
